Screening data as filed in PubChem BioAssay.
KDM5B inhibitor – KDM5B demethylase inhibition. AID 1347165. KDM5B demethylase, FDH-coupled NADH fluorescence (FDH is formaldehyde dehydrogenase). 220,000 compounds, 2.6% hits. Potency, µM (highest dose often 57.7 µM), actives largely listed as inhibitors. Q9UGL1; active = well fitted inhibition curve with a large enough effect; also: 0% is about no effect; nearly all actives have a fitted effect of over 70% in size
Target sequence (Q9UGL1 whole entry, looked up): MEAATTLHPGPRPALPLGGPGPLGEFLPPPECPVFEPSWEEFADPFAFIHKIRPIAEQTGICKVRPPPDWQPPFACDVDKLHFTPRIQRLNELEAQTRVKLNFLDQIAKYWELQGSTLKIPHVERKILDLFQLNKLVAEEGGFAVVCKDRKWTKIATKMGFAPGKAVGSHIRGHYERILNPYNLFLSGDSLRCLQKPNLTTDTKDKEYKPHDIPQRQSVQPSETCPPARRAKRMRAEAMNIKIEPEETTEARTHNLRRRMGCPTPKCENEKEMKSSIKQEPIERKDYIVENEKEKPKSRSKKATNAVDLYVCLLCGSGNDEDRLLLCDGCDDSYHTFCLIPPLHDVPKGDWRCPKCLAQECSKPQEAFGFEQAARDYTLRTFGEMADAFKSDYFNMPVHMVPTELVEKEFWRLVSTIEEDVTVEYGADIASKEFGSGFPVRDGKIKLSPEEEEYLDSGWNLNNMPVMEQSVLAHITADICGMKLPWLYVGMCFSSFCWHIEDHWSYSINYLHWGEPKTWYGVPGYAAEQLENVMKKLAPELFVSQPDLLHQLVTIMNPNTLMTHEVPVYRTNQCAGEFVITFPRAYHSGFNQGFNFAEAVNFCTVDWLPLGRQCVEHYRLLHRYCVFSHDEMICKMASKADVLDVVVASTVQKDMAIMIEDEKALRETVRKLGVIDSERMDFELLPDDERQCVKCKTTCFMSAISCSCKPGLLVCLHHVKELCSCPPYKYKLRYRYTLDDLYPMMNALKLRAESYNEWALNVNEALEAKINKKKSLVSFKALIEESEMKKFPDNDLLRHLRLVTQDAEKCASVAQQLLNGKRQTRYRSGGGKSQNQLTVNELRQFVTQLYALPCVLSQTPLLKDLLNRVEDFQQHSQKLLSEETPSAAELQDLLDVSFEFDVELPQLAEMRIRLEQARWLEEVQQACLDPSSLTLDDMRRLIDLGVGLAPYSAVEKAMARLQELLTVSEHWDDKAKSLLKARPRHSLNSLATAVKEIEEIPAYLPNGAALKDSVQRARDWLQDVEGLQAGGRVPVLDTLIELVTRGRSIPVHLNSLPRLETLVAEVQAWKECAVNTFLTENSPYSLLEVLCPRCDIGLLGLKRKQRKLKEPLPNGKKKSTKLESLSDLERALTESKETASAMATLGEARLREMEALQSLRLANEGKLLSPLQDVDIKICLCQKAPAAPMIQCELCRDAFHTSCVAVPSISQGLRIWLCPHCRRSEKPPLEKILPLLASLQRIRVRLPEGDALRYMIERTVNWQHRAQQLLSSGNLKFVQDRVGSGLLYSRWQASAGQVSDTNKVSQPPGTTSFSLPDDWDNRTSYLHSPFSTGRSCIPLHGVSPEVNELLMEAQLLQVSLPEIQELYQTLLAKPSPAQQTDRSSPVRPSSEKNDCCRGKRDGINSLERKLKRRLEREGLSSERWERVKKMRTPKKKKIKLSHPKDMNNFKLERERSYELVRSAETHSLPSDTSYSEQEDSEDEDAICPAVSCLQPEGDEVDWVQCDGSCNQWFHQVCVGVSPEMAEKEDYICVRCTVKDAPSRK
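Here, H3K4me3 peptide (12.5 µM in substrate mix) is demethylated by KDM5BΔAP, 200 nM final, after 10 min compound exposure. Formaldehyde product is coupled through FDH (0.25 U/mL in mix) to NADH fluorescence; 30-min ΔRFU feeds dose-response curves.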
* marks the source's active call; other numbers are inactive results; ! = not confirmed by another sample. Many of the other results were omitted from the sample, so hits are more common in it than they were. Potency is read from the fitted curve at half-maximal effect.

What do the screens show for `CC(NC(=O)COc1ccc(Br)cc1)c1nc2ccccc2[nH]1` (stereo not given)?
KDM5B inhibitor: inactive

What do the screens show for `CC(=O)N[C@H]1C[C@@H](c2nc(-c3ccc4c(c3)OCO4)no2)N(C)C1`?
KDM5B inhibitor: inactive

How did CNC(=O)c1cnn2c1CN(C(=O)c1ccccc1F)CC2 do in these assays?
KDM5B inhibitor: inactive

How did CN(Cc1ccccc1)C(=O)C[C@@H]1c2nc(NC(=O)c3ccc(F)cc3)sc2C[C@@H]2[C@](C)(CO)[C@H](O)CC[C@]21C do in these assays?
KDM5B inhibitor: 35.5µM*

Results for O=C(CN1CCOCC1)N1CCCN(S(=O)(=O)c2ccccc2)C1c1ccccc1 (stereo not given) ?
KDM5B inhibitor: inactive

How did CCc1[nH]c2c(CNC(=O)c3n[nH]c4c3CCC4)cc(C)cc2c1C do in these assays?
KDM5B inhibitor: inactive

What do the screens show for `Cc1cc(-c2cccc(CCOc3cnc4c(ccn4CC(=O)O)c3)c2)ccn1`?
KDM5B inhibitor: 35.5µM*

How did Cc1nc2c(c(-c3ccc(O)cc3)n1)CN(Cc1ccc(C(F)(F)F)cc1)CCC2 do in these assays?
KDM5B inhibitor: inactive

Results for O=C(c1nc2c(o1)CCN(Cc1cccc(Cl)c1)CC2)N1CCOCC1 ?
KDM5B inhibitor: inactive

Results for COc1ccc(CNC(=O)[C@@H]2Cc3nc[nH]c3CN2C(=O)NC2CCCCC2)cc1 ?
KDM5B inhibitor: 31.6µM*

What do the screens show for `CCNCc1ccc(-c2ccccc2Cl)o1`?
KDM5B inhibitor: inactive

What do the screens show for `CC(O)CNC(=O)c1ccccc1` (stereo not given)?
KDM5B inhibitor: inactive

What do the screens show for `COc1cccc(C2=NS(=O)(=O)N(C)C(C(=O)N3CCN(c4ccc(F)cc4)CC3)=C2)c1`?
KDM5B inhibitor: inactive

Results for Cc1c(CC(=O)NCc2ccccc2)c(=O)oc2cc(O)ccc12 ?
KDM5B inhibitor: inactive

Results for COc1cc(-c2ccnc3nc(-c4cccs4)nn23)cc(OC)c1OC ?
KDM5B inhibitor: 14.1µM*

Results for O=c1c2nc(-c3cccnc3)ccc2ncn1-c1ccc(F)cc1F ?
KDM5B inhibitor: inactive

What do the screens show for `CCOc1ccc(CN2C(=O)c3ccccc3Sc3ccc(C(=O)NCCc4ccccc4)cc32)cc1`?
KDM5B inhibitor: inactive

What do the screens show for `Cc1cc(CN(C)Cc2ccc(F)cc2)no1`?
KDM5B inhibitor: inactive

How did CC(O)c1cc2n(n1)CCCN(C(=O)c1ccc(-c3nnn(C)n3)cc1)C2 (stereo not given) do in these assays?
KDM5B inhibitor: inactive

What do the screens show for `Cc1ccccc1N1CCN(C(=O)c2cc3n(n2)CC(c2ccc(Cl)cc2)OC3)CC1` (stereo not given)?
KDM5B inhibitor: inactive

Results for CCC(C)C(=O)NCC(OC)c1ccccc1 (stereo not given) ?
KDM5B inhibitor: inactive

What do the screens show for `O=C(NCc1csc(-c2cnccn2)n1)C1NCCc2[nH]cnc21` (stereo not given)?
KDM5B inhibitor: 25.1µM*

What do the screens show for `NC(=O)c1cccc(O)c1`?
KDM5B inhibitor: inactive

Results for O=C(OCc1cccc(COC(=O)C2=COCCO2)c1)C1=COCCO1 ?
KDM5B inhibitor: inactive

Results for Cc1cnc(CCNC(=O)COc2ccccc2)n1C1CCC1 ?
KDM5B inhibitor: inactive

How did O=C(Nc1ccc(F)cc1)C(Sc1cccc[n+]1[O-])c1ccccc1 (stereo not given) do in these assays?
KDM5B inhibitor: inactive

Results for COCc1ccc2c(c1)c(OC(C)(C)C(=O)Nc1cccnc1)nn2Cc1cccnc1 ?
KDM5B inhibitor: inactive

What do the screens show for `Cc1ccc(C(=O)N2CCC3(CC2)CC(N(Cc2ccccc2)C2CC2)CCO3)s1` (stereo not given)?
KDM5B inhibitor: inactive

How did CC(C)c1cccc(NC(=O)c2ccc3c(c2)NC(=O)CS3)c1 do in these assays?
KDM5B inhibitor: inactive

Results for CC1(C(=O)NCCCn2ccnc2)COCc2cnc(Nc3ccccc3)nc21 (stereo not given) ?
KDM5B inhibitor: inactive

Results for Cn1cc(-c2cnc3[nH]cc(CC(=O)NCc4ccc5c(c4)OCO5)c3c2)cn1 ?
KDM5B inhibitor: inactive

What do the screens show for `Cc1ccccc1-c1cnc2n[nH]c(-c3ccc4c(c3)OCO4)c2n1`?
KDM5B inhibitor: inactive

What do the screens show for `O=C(/C=C/c1ccccc1[N+](=O)[O-])OCCCC(=O)c1ccc(Br)cc1`?
KDM5B inhibitor: inactive

What do the screens show for `CC(C)NC(=O)C1CCc2nnc(-c3ccc(Cl)cc3Cl)n21` (stereo not given)?
KDM5B inhibitor: inactive

How did O=C(CCc1ccccc1)N1CCNc2cnc(Nc3cccc(C(F)(F)F)c3)nc2C1 do in these assays?
KDM5B inhibitor: 25.1µM*

How did O=C(CN1CC2CC(C1)[C@H]1CCCC(=O)N1C2)NCCCN1CCCC1 (stereo not given in full) do in these assays?
KDM5B inhibitor: inactive

What do the screens show for `COCCn1c(C)nnc1-c1cc(-c2ccccc2Oc2ccccc2)ccn1`?
KDM5B inhibitor: inactive

What do the screens show for `CCOCCCNC(=O)c1nnn2cc(-c3ccccc3)[nH]c(=O)c12`?
KDM5B inhibitor: 28.2µM*

Results for C[C@H](O)c1onc(-c2ccc(F)cc2)c1C(=O)N1CCCC1 ?
KDM5B inhibitor: inactive

How did O=C(CSc1nc2cc(S(=O)(=O)N3CCCCC3)ccc2o1)N1CCc2ccccc21 do in these assays?
KDM5B inhibitor: inactive

What do the screens show for `Cc1ccc2[nH]cc(CCNC(=O)/C=C/c3ccccc3)c2c1`?
KDM5B inhibitor: inactive

What do the screens show for `COc1ccc(-c2ccc3nc(-c4cc(F)cc(F)c4)oc3c2)c(OC)c1OC`?
KDM5B inhibitor: inactive

Results for CN(C)CC(O)COc1ccc(NC(=O)Nc2cccc(F)c2)cc1 (stereo not given) ?
KDM5B inhibitor: inactive

Results for CCCCNC(=O)c1nnn2cc(-c3ccc(Cl)cc3)[nH]c(=O)c12 ?
KDM5B inhibitor: 8.91µM*

How did Cc1ccc(NS(=O)(=O)c2ccc(Cl)cc2)cc1S(=O)(=O)N(C)C do in these assays?
KDM5B inhibitor: inactive

What do the screens show for `Cc1oc(CO)cc1C(=O)OC(C)C(=O)Nc1cc(F)ccc1F` (stereo not given)?
KDM5B inhibitor: inactive

What do the screens show for `Cc1ccc(NC(=O)N2CCC(CCNC(=O)c3n[nH]c4ccccc34)CC2)cc1F`?
KDM5B inhibitor: inactive

What do the screens show for `CC(=O)NC1(C)CCCN(Cc2cccc(-c3c(C)noc3C)c2)C1` (stereo not given)?
KDM5B inhibitor: inactive

Results for CCOc1ccc(OCCOCCOc2ccccc2)cc1 ?
KDM5B inhibitor: inactive

What do the screens show for `COC(=O)c1ccc(COC(=O)COc2ccc(Cl)cc2C)cc1`?
KDM5B inhibitor: inactive

How did O=C(NCc1cccnc1)c1nc(-c2ccccc2)cc2[nH]ccc12 do in these assays?
KDM5B inhibitor: 35.5µM*

Results for CCOC(=O)c1cc(-c2ccc(S(=O)(=O)Nc3ccccc3CC)s2)on1 ?
KDM5B inhibitor: inactive

How did O=C(NC1CC1)c1cccn2nccc12 do in these assays?
KDM5B inhibitor: 35.5µM*

What do the screens show for `O=C(Cc1cccs1)N1CCC2(CC1)N=C(c1ccc(Cl)cc1)NO2`?
KDM5B inhibitor: 25.1µM*

Results for COc1ccc(C2(C(=O)N3CCOCC3)CCOCC2)cc1 ?
KDM5B inhibitor: inactive

What do the screens show for `CCCOc1ccc(NC(=O)COc2ccc(C)c(C)c2)c2cccnc12`?
KDM5B inhibitor: inactive

What do the screens show for `Cc1n[nH]c(C)c1C(N)C(=O)N1CCCCCCC1` (stereo not given)?
KDM5B inhibitor: inactive
